Measurements: PubChem BioAssay AID651687 (Broad Institute, 2012)
The campaign covered roughly 350,000 compounds. About 600 (0.17%) were called active. Only a selection was taken, and actives are over-represented in it overall. Values without a mark were called inactive.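 The calls were made as follows: active = every replicate shows inhibition of at least 40%; inconclusive = mean inhibition at least 40% but some replicate below; inactive = the rest.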

experiment: compounds lowering acetylated PGC1a in cells – cell-based, U2OS, AlphaScreen, inhibitor mode, primary screen (AID 651687); conditions: U2OS PGC1a acetylation, AlphaScreen anti-acetyl-lysine; at 15.6 µM; active compounds read high;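 also: 0% = neutral control wells and 100% = positive control wells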

| Compound | inhibition |
| --- | --- |
| CCOC(=O)c1cccc(C2=C(CNC(=O)c3ccncc3)[C@H]3CC[C@@H](C2)N3Cc2ccccc2)c1 | -1.43% |
| COC(=O)C1=C(c2ccc(OCc3ccccc3)cc2)C[C@@H]2CC[C@H]1N2C(=O)NCc1cccc(F)c1 | -39.8% |
| O=C(Cc1ccncc1)N1CCCCN2[C@@H](CO)[C@H](c3ccc(-c4ccncc4)cc3)[C@@H]2C1 | 1.83% |
| O=C(Cc1ccncc1)N1CCCCN2[C@H](CO)[C@@H](c3ccc(C#CC4(O)CCCC4)cc3)[C@H]2C1 | -7.38% |
| O=C(Cc1cccnc1)N1CCCCN2[C@@H](CO)[C@H](c3ccc(C#CC4CCCC4)cc3)[C@@H]2C1 | -10.8% |
| OC[C@@H]1[C@H]2c3ccccc3NC[C@H]2N1Cc1cccnc1 | 3.98% |
| COC(=O)C[C@@H]1CC[C@@H]2NC[C@@H](O)COC[C@H]2O1 | -2.11% |
| N#Cc1cccc(-c2ccc([C@H]3[C@@H](CO)N4CCCCN(C(=O)Cc5cccnc5)C[C@@H]34)cc2)c1 | -1.39% |
| O=c1[nH]c2ccccc2n1C1CCN(C(c2ccccc2)c2nnnn2Cc2ccccc2)CC1 (stereo not given) | 10.6% |
| O=C(NCC1=C(c2ccc3ccccc3c2)C[C@@H]2CC[C@H]1N2Cc1ccco1)c1cccs1 | -0.267% |
| c1ccc(C(CN2CCCCC2)c2ccccc2)cc1 | 40.7% (active) |
| CCC(C)(O)C(=O)OC1C(=O)OC2CC3C(C)=CC(=O)C(O)C3(C)C3C4(O)OCC23C1C(C)C4O (stereo not given) | 80% (active) |
| COC(=O)C(c1ccccc1)N1CCCCCC1 (stereo not given) | 5.94% |
| COC1C(O)C(C)OC(OC2CCC3(C=O)C(CCC4C3CCC3(C)C(C5=CC(=O)OC5)CCC43O)C2)C1O (stereo not given) | 82.1% (active) |
| O=C(c1ccccc1)C(O)(CN1CCCCC1)c1ccccc1 (stereo not given) | -2.16% |
